The values below come from PubChem BioAssay (NCI).

The panel holds about 83,000 compounds, 20% with a hit somewhere; the sample as a whole holds those more often.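 Compound tested at a single concentration for 48 hours in 96-well plates; a percent growth value below 10 was scored as active.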 Active and inactive are the calls of the source.

This assay has as its system OVCAR-3 ovarian. Nature of the assay: NCI-60 one-dose screen, 48 h (100 = growth as untreated, 0 = no growth, -100 = all killed). Conditions: 10 µM unless noted. The method, then: Growth inhibition of the OVCAR-3 human tumor cell line is measured as a screen for anti-cancer activity. Cells are grown in 96 well plates and exposed to the test compound for 48 hours. Compounds are tested at a single concentration, which is 10^-5 M for most compounds. The reported endpoint is percent growth (GI% or GIPRCNT), where numbers from 0 - 100% represent growth inhibition, and numbers from -100% - 0 represent cell death. For example, a value of 40 represents 60% growth inhibition. A value of 0 means no net growth occurred over the course of the experiment. A value of -40 indicates 40% of cells at the beginning of the experiment died by the end of the experiment. A value of -100 means all cells are dead at the end of the experiment.
NCI-60 Human Tumor Cell Lines Screen was performed using the standard one-dose NCI protocol, which is described in more detail at https://dtp.cancer.gov/discovery_development/nci-60/default.htm.
Compounds with GIPRCNT values below 10 were considered active. Activity score was based on GIPRCNT using the following formula: […]
Score is 0 for GIPRCNT values of 100 or above, 50 for GIPRCNT values of 0, and 100 for GIPRCNT values of -100.
Turning to `O=C(C[n+]1ccn(CC(OCc2ccc(Cl)cc2Cl)c2ccc(Cl)cc2Cl)c1)c1ccc(F)cc1` (stereo not given), the growth is -93% (active). For `CCn1cc(-c2ccnc(NCCNS(=O)(=O)c3ccc(Br)cc3)c2)c(-c2cccc(OC)c2)n1`, the growth is 78.3% (inactive).

In the case of `CCN(CC)CCSC(=O)C(O)(c1ccccc1)C1CCCC1` (stereo not given), the growth is 121% (inactive). Regarding `Oc1ccc(N=Nc2nccs2)c(O)c1`, the growth is -1.86% (active).

In the case of `O=S(=O)(NCc1ccccc1)c1ncnc2nc[nH]c12`, the growth was 111% (inactive).

For the molecule `C=C(C)[C@@H]1CC[C@]2(C)[C@H](CC=C3[C@@H]4[C@@H](C)[C@H](C)CC[C@]4(C(N)=O)CC[C@]32C)[C@@]1(C)CCC#N`, the growth was -53.6% [100 µM] (active). With `CCCC[C@@H](C=O)NC(=O)[C@H](CC(C)C)NC(=O)[C@H](CC(C)C)NC(=O)OCc1ccccc1`, the growth is -29.1% (active). Consider `Cn1cc(-c2noc(C(=O)c3cn(C)c4ncccc34)n2)c2ccccc21`, for which the growth was 103% (inactive). `COc1ccc(/C=C(/C2=NCCN2)n2ccc3ccccc32)cc1`: the growth was 97.9% (inactive). Consider `Nc1cc(NN=C(c2ccc(O)cc2)c2ccc(O)cc2)c([N+](=O)[O-])cc1[N+](=O)[O-]`, for which the growth was 82% (inactive).

Regarding `CC1=CCc2ccccc21`, the growth was 106% (inactive). The result for `COc1ccc2nc3cc(Cl)ccc3c(Nc3ccc(O)c(CN4CCCC4)c3)c2c1` reads -32.1% (active); that for `CC(C)[C@H]1COC(=O)N1[C@@H]1C(=O)N([C@@H](CCC(=O)N2CCN(C3CCCC3)CC2)C(=O)N[C@@H]2CCCc3ccccc32)[C@@H]1/C=C/c1cccc(Cl)c1`, 69% (inactive).

For `Cn1cc(-c2noc(-c3cn(C)c4ncccc34)n2)c2cc(Cl)ccc21`, the growth is 109% (inactive). The result for `CCC(Br)(CC)C(=O)c1ccc(OCC(=O)O)c(Cl)c1Cl` reads 116% (inactive); that for `Nc1ccc(NC(=O)c2ccccc2)c2c1C(=O)c1ccccc1C2=O`, 96.5% (inactive); that for `O=C1CC(C(F)(F)F)Cc2nc3ccc(Br)cc3cc21` (stereo not given), 94.2% (inactive). Consider `CC(C)C1=NOC(=O)C1=Cc1cn(-c2cccnc2)nc1-c1ccccc1`, for which the growth was 108% (inactive). The result for `Clc1ccc2nc(-c3ccc(-c4ccc(/C=N/NC5=NCCN5)cc4)s3)cn2c1` reads 109% (inactive); that for `CC(C)c1ccc(C(=O)Nc2sc3c(c2C#N)CCC(=O)C3)cc1`, -33.4% (active); that for `C[C@]12CCc3c(ccc4cc(O)ccc34)[C@@H]1CC[C@H]2O`, 94.9% (inactive). Regarding `Cc1cccc([N+](=O)[O-])c1I`, the growth is 118% (inactive). The result for `O=C(N/N=C/c1c(Cl)cccc1Cl)c1cccc(Nc2ccnc(C(F)(F)F)c2)c1` reads 137% (inactive). For `CCC(C)[C@H](NC(=O)NC(=O)NC(=O)CI)C(=O)OC` (stereo not given in full), the growth is -39.5% (active). As for `CCOC(=O)c1nn(C2CCCCO2)c2ccc(NS(=O)(=O)c3ccc(C)cc3)cc12` (stereo not given), the figure is 104% (inactive). Consider `CSc1nc2sc3cc(Cl)c(Cl)cc3n2c(=N)c1C#N`, for which the growth is 110% (inactive). As to `CCCCCn1c(C)cc(/C=C\c2ccc3cc(C)ccc3[n+]2C)c1C`, the growth is -72.7% (active). On to `COc1ncnc2c(-c3ccccc3)cn(COCc3ccccc3)c12`, for which the growth is 62.8% (inactive). With `O=C(COc1cccc(/C=C2\Oc3ccccc3C2=O)c1)c1ccc([N+](=O)[O-])cc1`, the growth was 88.5% (inactive). Consider `Clc1ccccc1/C=N\Nc1ccccn1`, for which the growth is 94.1% (inactive). With `Cc1ccc(S(=O)(=O)N/N=C2\CC3CCC2(C)C3(C)C)cc1` (stereo not given), the growth was 103% (inactive). With `CC1(C)CC[C@]2(C(=O)OC(=O)[C@]34CCC(C)(C)C[C@@H]3C3=CC[C@@H]5[C@@]6(C)CCC(=O)C(C)(C)[C@@H]6CC[C@@]5(C)[C@]3(C)CC4)CC[C@]3(C)C(=CC[C@@H]4[C@@]5(C)CCC(=O)C(C)(C)[C@@H]5CC[C@]43C)[C@H]2C1`, the growth was 74% [100 µM] (inactive).

Take `NC(=O)CC1C=CCC1` (stereo not given): the growth is 111% (inactive). As to `COc1ccc2nc3c(cc2c1)C(=O)CC(C(F)(F)F)C3` (stereo not given), the growth is 5.3% (active). Take `O=C1NC(=O)C(Cc2ccc(OCc3ccc(-c4cc(F)c(F)c(F)c4)cc3)cc2)S1` (stereo not given): the growth was 88.3% (inactive). As for `Brc1ccc(-c2nnc3c4[nH]ccc4ncn23)cc1`, the growth was 85.7% (inactive). `CN(C)C(=S)Sc1ccc([N+](=O)[O-])cc1[N+](=O)[O-]`: the growth was 1.07% (active). The result for `C=C(C)[C@@H]1CC[C@]2(COC(=O)c3ccccc3C(=O)O)CC[C@]3(C)[C@H](CC[C@@H]4[C@@]5(C)CC[C@H](OC(=O)c6ccccc6C(=O)O)C(C)(C)[C@@H]5CC[C@]43C)[C@@H]12` reads 2% [100 µM] (active). With `Cc1ccc(-c2cc(-c3ccc(C)cc3)nc(NCCNc3ccnc4cc(Cl)ccc34)n2)cc1`, the growth was -80.3% (active).

`CCN(CC)CCCOc1ccc2c(c1)O/C(=C\c1cccc(OC)c1)C2=O`: the growth is 91.2% (inactive).
